Source: PubChem BioAssay (EPA / NIEHS)
Inconclusive results are not listed. Calls of active or inactive are those of the source. Rule for the calls: active = hit-call score of the fitted dose curve at least 0.9, where 1 is the maximum; inconclusive = response in the unintended direction; inactive = score below 0.9.

Each compound was assayed against Peroxisome proliferator-activated receptor gamma (Homo sapiens) (UniProt P37231) (assay: OT_PPARg_PPARgSRC1_0480: Odyssey Thera (OT) 8-hour Protein-Complementation Assay for Peroxisome Proliferator-activated Receptor Gamma / SRC-1 Co-activator (AID 2283387);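 note: nuclear to cytoplasmic split Venus YFP fluorescence ratio reporting PPARg SRC-1 interaction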).
In short: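 HEK293T transiently transfected with PPARg and SRC-1 fused to Venus YFP fragments, compounds 8 h at 37C. Fixed, Draq5-stained cells imaged; nuclear/cytoplasmic 488 nm fluorescence ratio over at least 350 cells per image; gain fitted versus DMSO.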

Chain of Peroxisome proliferator-activated receptor gamma (Homo sapiens) (P37231 whole entry, looked up, the tested form may be a part): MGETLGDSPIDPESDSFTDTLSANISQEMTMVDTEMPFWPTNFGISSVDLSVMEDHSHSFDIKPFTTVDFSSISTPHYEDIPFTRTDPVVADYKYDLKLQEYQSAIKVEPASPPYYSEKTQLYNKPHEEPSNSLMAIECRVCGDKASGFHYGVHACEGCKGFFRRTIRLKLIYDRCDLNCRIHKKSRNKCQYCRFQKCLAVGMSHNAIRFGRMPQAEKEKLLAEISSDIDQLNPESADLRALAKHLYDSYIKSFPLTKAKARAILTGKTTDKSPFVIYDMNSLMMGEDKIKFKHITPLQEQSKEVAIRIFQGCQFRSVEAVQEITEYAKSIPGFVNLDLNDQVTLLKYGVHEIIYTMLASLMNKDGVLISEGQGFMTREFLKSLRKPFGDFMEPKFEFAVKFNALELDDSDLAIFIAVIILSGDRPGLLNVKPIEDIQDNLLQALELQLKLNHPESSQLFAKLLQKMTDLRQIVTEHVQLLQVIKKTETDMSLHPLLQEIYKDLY

outcome, inactive:
CCCCC(CC)COC(C)=O (centres undefined)
C[Si](C)(C)O[Si](C)(C)C
CC(CN=Cc1ccccc1O)N=Cc1ccccc1O (centres undefined)
CCCC(=O)OC(C)(C)Cc1ccccc1
CCCCCCCC(=O)OCC(O)CO (centres undefined)
C=Cc1ccc(C)cc1
O=P(O)(O)O
CN1C(=O)c2ccccc2C1=O
O=C(c1ccccc1)C(O)c1ccccc1 (centres undefined)
C=C[Si]1(C)O[Si](C)(C=C)O[Si](C)(C=C)O[Si](C)(C=C)O1 (centres undefined)
CN1CCOCC1
CCC(=O)O[C@@H]1C[C@H]2CC[C@]1(C)C2(C)C
[O-]n1ccccc1=S.[O-]n1ccccc1=S.[Zn+2]
CC1CC(O)CC(C)(C)C1 (centres undefined)
CN(C)c1cccc(O)c1

What follows are compounds tested against Peroxisome proliferator-activated receptor gamma (Homo sapiens) (UniProt P37231) (assay: OT_PPARg_PPARgSRC1_1440: Odyssey Thera (OT) 24-hour Protein-Complementation Assay for Peroxisome Proliferator-activated Receptor Gamma/ SRC-1 Co-activator (AID 2283388)).
In short: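 Cells carrying the PPARg/SRC-1 fragment-complementation reporter receive compound for 24 hours, are fixed and counterstained with Draq5, then imaged. Increased nuclear relative to cytoplasmic YFP fluorescence above DMSO baseline indicates binding activity.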

outcome, inactive:
C#CC(C)(O)CC(C)C (centres undefined)
CCCCC(CC)COC(C)=O (centres undefined)
C[Si](C)(C)O[Si](C)(C)C
Clc1ccc(C(c2ccccc2Cl)C(Cl)Cl)cc1 (centres undefined)
CC(CN=Cc1ccccc1O)N=Cc1ccccc1O (centres undefined)
COc1ccccc1N=Nc1c(S(=O)(=O)O)cc2cc(S(=O)(=O)O)cc(NC(C)=O)c2c1O
CCCCCCC(C)(C)S
CCCC(=O)OC(C)(C)Cc1ccccc1
OCC#CCO
CCCCCCCC(=O)OCC(O)CO (centres undefined)
C=Cc1ccc(C)cc1
O=P(O)(O)O
CN1C(=O)c2ccccc2C1=O
O=C(c1ccccc1)C(O)c1ccccc1 (centres undefined)
CC(C)Nc1nc(N)nc(Cl)n1
C=C(C)[C@@H]1CC=C(C)C(=O)C1
CCCCCC(C)=O
ON=C1CCCCC1
OC[C@H]1O[C@@H]2O[C@H]3[C@H](O)[C@@H](O)[C@@H](O[C@H]4[C@H](O)[C@@H](O)[C@@H](O[C@H]5[C@H](O)[C@@H](O)[C@@H](O[C@H]6[C@H](O)[C@@H](O)[C@@H](O[C@H]7[C@H](O)[C@@H](O)[C@@H](O[C@H]8[C@H](O)[C@@H](O)[C@@H](O[C@H]9[C@H](O)[C@@H](O)[C@@H](O[C@H]1[C@H](O)[C@H]2O)O[C@@H]9CO)O[C@@H]8CO)O[C@@H]7CO)O[C@@H]6CO)O[C@@H]5CO)O[C@@H]4CO)O[C@@H]3CO
Nc1ccc2cc(S(=O)(=O)O)cc(O)c2c1N=Nc1ccccc1C(F)(F)F
C=C[Si]1(C)O[Si](C)(C=C)O[Si](C)(C=C)O[Si](C)(C=C)O1 (centres undefined)
O=Cc1ccccc1S(=O)(=O)O
CN1CCOCC1
CCC(=O)O[C@@H]1C[C@H]2CC[C@]1(C)C2(C)C
[O-]n1ccccc1=S.[O-]n1ccccc1=S.[Zn+2]
COC(=O)c1ccc(C)cc1C1=NC(C)(C(C)C)C(=O)N1 (centres undefined) (tested in a mixture with another compound)
CCOc1ccccc1O
CC1CC(O)CC(C)(C)C1 (centres undefined)
CN(C)c1cccc(O)c1
